# 697 NFkB inh = inhibitors of the PMA/ionomycin-induced NF-kB reporter in 697 B cells. actives 0.33% (n = 330,000). 697 B-cell NF-kB luciferase reporter, 16 h. inhibition, % at 4 µM. AID 435022; in the data active = inhibition above about 35%
# Mdm2 MdmX PPI = disrupts the human Mdm2-MdmX interaction. O15151+Q00987. SaOS-2 split-luciferase Mdm2/MdmX complementation, luminescence. inhibition, % at 8 µM. actives 3% (n = 330,000);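 active = inhibition of at least 50% at 8 µM in the primary screen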
# Target sequence (O15151 whole entry, looked up): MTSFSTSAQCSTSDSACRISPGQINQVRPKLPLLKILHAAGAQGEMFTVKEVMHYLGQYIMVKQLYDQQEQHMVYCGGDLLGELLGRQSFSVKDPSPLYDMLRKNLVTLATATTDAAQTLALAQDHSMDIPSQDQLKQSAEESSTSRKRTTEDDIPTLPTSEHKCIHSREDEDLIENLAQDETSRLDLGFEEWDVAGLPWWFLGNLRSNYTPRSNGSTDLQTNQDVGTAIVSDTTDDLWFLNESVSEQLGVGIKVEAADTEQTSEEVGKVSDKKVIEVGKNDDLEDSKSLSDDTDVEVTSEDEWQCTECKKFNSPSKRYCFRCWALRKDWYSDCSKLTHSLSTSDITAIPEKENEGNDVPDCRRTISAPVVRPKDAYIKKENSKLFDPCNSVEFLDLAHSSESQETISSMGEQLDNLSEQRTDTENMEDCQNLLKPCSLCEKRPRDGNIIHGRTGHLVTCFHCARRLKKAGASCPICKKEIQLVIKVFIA
# Target sequence (Q00987 whole entry, looked up): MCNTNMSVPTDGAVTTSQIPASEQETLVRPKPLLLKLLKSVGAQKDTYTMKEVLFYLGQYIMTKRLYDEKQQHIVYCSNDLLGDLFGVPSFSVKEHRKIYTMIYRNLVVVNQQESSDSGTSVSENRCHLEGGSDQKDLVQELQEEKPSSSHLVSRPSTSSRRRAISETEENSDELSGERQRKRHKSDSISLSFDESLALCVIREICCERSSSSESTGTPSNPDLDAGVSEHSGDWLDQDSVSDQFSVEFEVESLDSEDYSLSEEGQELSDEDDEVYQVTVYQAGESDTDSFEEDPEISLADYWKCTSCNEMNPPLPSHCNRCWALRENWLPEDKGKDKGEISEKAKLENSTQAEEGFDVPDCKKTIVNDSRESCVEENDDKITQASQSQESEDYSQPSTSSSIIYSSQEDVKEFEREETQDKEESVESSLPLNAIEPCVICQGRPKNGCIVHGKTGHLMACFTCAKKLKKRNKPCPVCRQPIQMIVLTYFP
# Gli-Sufu antag = blocks Gli-Sufu signaling in a luciferase reporter; Sufu-KO-LIGHT fibroblasts, Gli luciferase reporter luminescence; inhibition, % at 5 µM; actives 0.74% (n = 340,000); AID 588413;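 active = inhibition above about 55%, limit read from the data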
# Jurkat NFkB inh = lowers PMA/ionomycin-induced NF-kB signal in Jurkat cells. inhibition, % at 4 µM. actives 0.53% (n = 330,000). PMA/ionomycin-induced NF-kB luciferase reporter, luminescence. AID 435003; in the data active = inhibition above about 50%
# Shn3 inh set2 = reduces Shn3 3'UTR luciferase signal in osteoblasts; Clone20 osteoblast Shn3 3'UTR firefly luciferase, 24 h; inhibition, % at 12.5 µM; actives 0.52% (n = 360,000); AID 588674;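 active = mean inhibition of at least 75% with every replicate also reaching 75%; inconclusive = mean inhibition at least 75% but some replicate below; inactive = mean inhibition below 75%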
# Mdm2-MdmX conf = human Mdm2/MdmX binding inhibition, confirmed. shares compounds with Mdm2 MdmX PPI. luminescent assay. inhibition, % at 8 µM. actives 55% (n = 10,000); in the data active = inhibition above about 40%
# FLuc counter = inhibits full-length luciferase, flagging false Mdm2/MdmX hits; shares compounds with Mdm2 MdmX PPI; SaOS-2 full-length luciferase counterscreen, luminescence; inhibition, % at 8 µM; actives 77% (n = 6,200); AID 504607;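 active = mean inhibition at 8 µM reaching about 37%, which flags the compound as non-specific, limit read from the data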;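 note: p53-null SaOS-2 cells with luciferase driven by a doxycycline-inducible promoter; compound on cells about two nights before reading with doxycycline added after day one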
# Numbers stand for hits; 0 = inactive; ? = inconclusive; - = no result given. Only some compounds are listed: those with a hit (about 3.8% of all), similar ones and a draw of the others.
SMILES,697 NFkB inh,Mdm2 MdmX PPI,Gli-Sufu antag,Jurkat NFkB inh,Shn3 inh set2,Mdm2-MdmX conf,FLuc counter
CCN1C(=O)N(CC)C2C1N(CO)C(=O)N2CO (stereo not given),0,0,0,0,0,-,-
CCc1ccc(C2=NN(c3ccc(S(N)(=O)=O)cc3)C(c3ccc(F)cc3)C2)cc1 (stereo not given),0,77,0,0,0,0,-
CCOc1cc(/C=C2/NC(=O)N(CC(=O)Nc3cccc(C)c3)C2=O)ccc1OC,0,70,0,0,0,65,0
COc1cccc2[nH]c3c(N4CCc5ccccc5C4)ncnc3c12,0,0,0,0,-,-,-
COc1ccc(/C=N/NC(N)=S)cc1OC(=O)c1cccc2ccccc12,0,60.7,0,0,0,0,-
COc1ccc(CC2=CC(=O)c3ccccc3C2=O)cc1,0,54.8,0,0,89.3,0,-
O=[N+]([O-])c1cc(/C=N/NC(=S)Nc2ccccc2Cl)ccc1Cl,0,58.8,0,0,0,0,-
COc1ccccc1NC(=O)c1sc2ncn(CC(=O)Nc3ccccc3)c(=O)c2c1C,0,54.9,0,0,0,0,-
COc1c(Br)cc(Br)cc1/C=N/NC(=O)c1ccncc1,0,0,0,0,0,-,-
COc1ccc(NC(=O)Cn2nnc(C(=O)NCc3ccc(C)cc3)c2N)cc1OC,0,0,0,0,0,-,-
CCOc1ccccc1N1CC(C(=O)Nc2cc(Cl)ccc2-n2cncn2)CC1=O (stereo not given),0,0,0,0,0,-,-
O=C(CCl)N(CCCNC(=O)C(F)(F)F)c1ccc([N+](=O)[O-])cc1,0,93.0,0,0,0,71.8,38.2
COCC(=O)O[C@]1(CCN(C)CCCc2nc3ccccc3[nH]2)CCc2cc(F)ccc2[C@@H]1C(C)C,0,93,0,0,0,53,36
COc1ccc(Cl)cc1NC(=O)c1nnn(CC(=O)Nc2ccc(OC)c(OC)c2)c1N,0,69,0,0,0,0,0
COc1cc(/C=C2/SC(=O)NC2=O)ccc1OCc1ccccc1,0,0,0,0,0,-,-
NS(=O)(=O)c1ccc(N/N=C/c2cn(-c3ccccc3)nc2-c2cccs2)c([N+](=O)[O-])c1,0,96,0,0,0,0,-
CCCCC(=O)Nc1ccc2c3c(cccc13)C(=O)N2CC,0,55.1,0,0,0,0,59.3
COc1ccc(CNC(=O)C2CCC(=O)N(CCCN3CCCC3=O)C2)cc1 (stereo not given),0,0,0,0,0,-,-
COc1cccc(NC(=O)Nc2nc(SC(C)(C)C)ns2)c1,0,93,0,0,0,72,57
COc1ccc(OC)c(-c2cc(C(=O)Nc3cc(C)n(Cc4ccc(Cl)cc4)n3)no2)c1,0,0,-,0,0,-,-
COC(=O)CS(=O)(=O)c1nnc([C@H](Cc2ccccc2)NC(=O)OC(C)(C)C)o1,0,84,0,0,96,56,0
COc1cc(NC(=O)c2cc3c(=O)n(C)c4ccccc4c3n2C)cc(OC)c1OC,0,0,0,0,0,-,-
CCC(Sc1nc2cc3c(cc2c(=O)n1Cc1ccco1)OCO3)C(=O)Nc1ccccc1OC (stereo not given),0,61,0,0,0,44,80
CC(CCOS(N)(=O)=O)c1ccccc1 (stereo not given),0,0,0,0,0,-,-
CNC(=S)NCCC(c1ccccc1)c1ccccc1,0,0,0,0,0,-,-
SMILES,697 NFkB inh,Mdm2 MdmX PPI,Gli-Sufu antag,Jurkat NFkB inh,Shn3 inh set2,Mdm2-MdmX conf,FLuc counter
COc1ccc(NC(=O)C(=O)NCCC2CCCCN2S(=O)(=O)c2ccccc2)cc1 (stereo not given),0,55,0,0,0,79,56
Cn1nnnc1Sc1ncnc2scc(-c3cccc(S(C)(=O)=O)c3)c12,0,84,0,0,0,70,0
COc1cc(/C=C(/C(=O)c2cccs2)c2nc3ccccc3[nH]2)cc(OC)c1O,0,91.4,0,0,0,90.5,61.6
CC(=O)c1ccc(N2CCN(C(=O)c3noc4c3CSc3ccccc3-4)CC2)cc1,0,50.6,0,0,0,0,-
Cc1cc(N/N=C/c2c(O)ccc3ccccc23)nc(-c2ccccc2O)n1,0,61,0,0,0,53,39
CC1CCCCN1C(=O)/C=C/c1ccccc1[N+](=O)[O-] (stereo not given),0,0,0,0,0,-,-
O=C(/C(=C/c1ccc(Cl)cc1)c1nc2ccccc2[nH]1)c1ccccc1,0,100.3,0,0,?,99.2,50.6
CC1(C)CC(NC(=O)c2cccc(S(=O)(=O)N(Cc3ccccc3)c3ccccc3)c2)CC(C)(C)N1,0,95.0,0,0,0,58.8,60.9
O=C(CSc1ccccn1)Nc1nonc1[N+](=O)[O-],0,94.9,0,0,95.1,79.8,0
CCOc1ccccc1/C=N/Nc1ccc(Cl)nn1,0,0,-,0,0,-,-
O=C(Nc1ccc(F)cc1F)c1ccc2c(c1)OCCO2,0,0,0,0,0,-,-
Clc1cncc(Cl)c1N/N=C/c1ccncc1,0,65.0,0,0,0,63.0,0
NC(=O)CC(NC(=O)Cc1ccc(Br)cc1)c1ccc(N2CCC(Cc3ccccc3)CC2)c([N+](=O)[O-])c1 (stereo not given),0,71,0,0,0,55,48
CCN(CC)C(=O)c1cccc(NC(=O)c2ccccc2OCc2c(C)noc2C)c1,0,0,0,0,0,-,-
O=C1N(c2cccc(Cl)c2)C(c2ccc(Cl)cc2)N2CCCN12 (stereo not given),0,0,0,0,0,-,-
Cc1ccc(Cc2c(C)c(C#N)c3[nH]c4ccccc4n3c2=O)cc1,0,65.4,0,0,0,54.8,0
CCc1ccccc1NC(=O)CSc1nc2n[nH]c(C)c2c(=N)n1-c1ccc(OC)cc1,-,-,0,-,0,-,-
COc1ccc(NC(=O)c2noc3c2CCCCC3)cc1,0,0,0,0,0,-,-
COC(=O)C1=CN(c2cc(C)cc(C)c2)C=C(C(=O)OC)C1c1cccc(F)c1,0,53.5,0,0,0,0,106.1
Cc1cccc(C(=O)CC(=O)c2cc(Cl)ccc2O)c1,0,62.3,0,0,0,58.5,39.2
O=C(Nc1cccc(NC(=O)c2ccc(Br)o2)n1)c1ccc(Br)o1,0,0,0,0,0,-,-
CN1CCN(C(=O)CCCN2C(=O)/C(=C/c3ccc(Cl)cc3)SC2=S)CC1,0,52.2,0,0,0,0,-
CC(/C=N/NC(=O)c1cc(-c2ccncc2)nc2ccccc12)=C\c1ccco1,0,62.7,0,0,0,61.8,96.9
COc1cccc(NC(=S)N2CCN(C(c3ccccc3)c3ccccc3)CC2)c1,0,79,0,0,0,42,68
CN(C)C(=O)c1ccc(NC(=O)c2cccc(-n3cnnn3)c2)cc1,-,-,-,-,0,-,-
CC(=O)c1nn(-c2cccc(Br)c2)cc1C(=O)c1ccc(Br)cc1,0,56,0,0,0,0,-
CC(C)(C)[C@H]1C=C(C(=O)NCc2nc3ccccc3[nH]2)O[C@@H](OCc2ccc(CO)cc2)C1,0,53,0,0,0,54,93
OCC[C@H]1C[C@@H](O)[C@H](O)[C@]2(Cc3ccccc3CCO2)O1,0,0,0,0,0,-,-
O=C(/C=C/c1cccnc1)c1ccc([N+](=O)[O-])cc1,0,0,0,0,0,-,-
